37 compounds from PubChem BioAssay AID492948 (National Center for Advancing Translational Sciences (NCATS), 2010) can be followed below.

Records with an inconclusive call do not appear. The source made the active and inactive calls. Calls come from the whole dose curve; as a rule, active = well fitted activation curve with a large enough effect; inconclusive = small, poorly fitted or top-dose-only effect; inactive = no such curve, though single readings can be large or run the other way.
Potency is the fitted concentration of half-maximal effect.

The test is described as follows: qHTS Assay for Agonists of the Relaxin Receptor RXFP1: V1B Hit Validation.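 For activation: cAMP accumulation with PDE4 inhibitor Ro 20-1724 present during compound exposure.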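 Note: counter-screen in HEK293 cells expressing V1B rather than RXFP1 for selectivity; nearly all actives have a fitted effect of over 65% in size.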 The note with it: HEK293 V1B cells, cAMP TR-FRET, 30 min; series mostly up to 115 µM. The essentials:
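HEK293 cells expressing V1B, 2000/well, treated 30 min at 37C with compound plus PDE4 inhibitor Ro 20174; cAMP by HTRF TR-FRET (665/615 nm). Normalized to buffer and 29 nM porcine relaxin; EC50 from Hill fit.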
Background: Quantitative high-throughput screening tests each substance at several concentrations.
Turning to `O=C(O)CCNc1ccc(NCCC(=O)O)c2c1C(=O)c1ccccc1C2=O`, the Potency entry was “inactive”.

Take `CN(Cc1ccccc1)C(=O)c1ccccc1NC(=O)c1ccco1`: the Potency entry is “inactive”. Next, `Cc1cc2nc3ccc(=[N+](C)C)cc-3sc2cc1N`: “inactive”; `O=C(Oc1ccccc1)Oc1ccc2c(c1)oc(=O)c1ccccc12`: 21.8 µM (active); `CC(C(=O)OCC(=O)N(C)C1(C#N)CCCCC1)N1C(=O)c2ccccc2C1=O` (configuration not stated): 13.8 µM (active).

As for `N#Cc1c(N)nc(SCC(=O)C23CC4CC(CC(C4)C2)C3)c(C#N)c1-c1ccc(Cl)cc1`, the Potency is 12.3 µM (active). Next, `CCOC(=O)c1sc(NC(=O)CCc2ccc(OC)cc2)nc1C`: 15.4 µM (active). Next, `CCCn1c(SCC(=O)Nc2ccc(NC(C)=O)cc2)nc2c1c(=O)n(C)c(=O)n2C`: 38.9 µM (active); `Cn1c(N)c(C(=O)CSc2nnc(NC3CCCCC3)s2)c(=O)n(C)c1=O`: “inactive”. With `Cc1ccc(CN(C)C(=O)c2ccccc2NC(=O)c2ccccc2)o1`, the Potency entry is “inactive”.

For `CC(=O)C1C(c2ccccc2)c2c(noc2C)CC1(C)O` (configuration not stated), the Potency result is “inactive”. Next, `COC(=O)c1nc2ccc(N3CCOCC3)cc2c(C)c1C(=O)OC`: 34.6 µM (active); `Cc1ccc(C(=O)Nc2ccccc2C(N)=O)o1`: “inactive”; `Cc1cc(C)nc(NS(=O)(=O)c2ccc(NC(=O)c3nn(-c4ccccc4)ccc3=O)cc2)n1`: 15.5 µM (active). With `CC(C)Oc1ccc(S(=O)(=O)N2CCOCC2)cc1NC(=O)c1cc([N+](=O)[O-])ccc1N1CCOCC1`, the Potency is 37.5 µM (active).

As to `CCOc1ccc(NC(=O)CSc2ccc3nnc(-c4cccnc4)n3n2)cc1`, the Potency was 38.9 µM (active). Next, `CCc1cc2c(=O)nc3n(c2s1)Cc1ccccc1/C3=C(/O)c1cccc([N+](=O)[O-])c1`: 3.89 µM (active); `Nc1c(Cl)cc(-c2[nH]c3cc(C(=O)NCCO)ccc3c(=O)c2O)cc1Cl`: 34.6 µM (active). Take `O=C(NC1CCCCCC1)c1cc2c(=O)n3ccccc3nc2s1`: the Potency is 38.9 µM (active).

For the compound `Cc1cccc2cc(C#N)c(SCC(=O)NCc3cccs3)nc12`, the Potency was 19.4 µM (active). For `O=C(O)c1cc(-c2ccco2)nc2ccc(Br)cc12` the value was 19.4 µM (active). Next, `C=CCNc1ncnc2c1ncn2C1OC(CO)C(O)C1O` (configuration not stated): “inactive”; `c1ccc(COn2nnc3ccccc32)c(COn2nnc3ccccc32)c1`: “inactive”. Next, `Nc1c(S(=O)(=O)O)cc(NC(=O)c2ccccc2)c2c1C(=O)c1ccccc1C2=O`: “inactive”.

Regarding `O=C(O)CCSc1ccc2ccccc2n1`, the Potency was 6.15 µM (active). For `S=c1nc[nH]c2c1[nH]c1ccccc12` the value was 6.9 µM (active); for `Cc1cc(C(=O)COC(=O)Cn2cnc3c2c(=O)n(C)c(=O)n3C)c(C)n1C`, 13.8 µM (active).

For the compound `COC(=O)[C@@H]1C[C@@]2(O)[C@H](O)[C@H](O)[C@H](O)C[C@H]2N1Cc1cc(F)ccc1F`, the Potency entry is “inactive”. For `Cc1cccc(NC(=O)c2ccccc2NC(=O)c2ccco2)c1` the value was “inactive”; for `O=C(Nc1ccccc1C(=O)NCc1ccco1)c1ccccc1`, “inactive”; for `O=C(O)c1ccc(N2C(=O)c3cccc4cccc(c34)C2=O)cc1`, 74.9 µM (active). For `CN(C)c1ccc(C(=S)N2CCN(S(=O)(=O)c3ccccc3)CC2)cc1` the value was “inactive”; for `CCOC(=O)C1CCN(C(=O)c2cc3c(=O)n4ccccc4nc3s2)CC1`, 43.6 µM (active). Next, `O=C(COc1ncnc2scc(-c3ccccc3)c12)NCCN1C(=O)CSC1=O`: 19.4 µM (active); `O=C(O)c1ccc(N2C(=O)c3cccc4c(C(=O)O)ccc(c34)C2=O)cc1`: 47.3 µM (active); `CCn1c(SCC(=O)Nc2ccc(NC(C)=O)cc2)nc2c1c(=O)n(C)c(=O)n2C`: 30.9 µM (active). On to `Cc1ccnc(NS(=O)(=O)c2ccc(N3C(=O)c4ccccc4C3=O)cc2)n1`, for which the Potency is 14.9 µM (active).
